Our source for the inhibition values is PubChem BioAssay AID1376 (SRMLSC, 2008).

Each structure is given as a SMILES string. The whole screen tested about 220,000 compounds, of which about 530 (0.24%) were called active. Rule as the data show it: active = inhibition above about 13%; inconclusive = no clear call, values can overlap the other calls; inactive = below that. This excerpt belongs to a sample that is enriched for actives. Entries with a potency or affinity are not part of this list.

For this assay, the target named is Bifunctional protein GlmU (Mycobacterium tuberculosis (strain ATCC 25618 / H37Rv)) (UniProt P9WMN3). Description: inhibition of mycobacterial GlmU enzyme – biochemical, glucosamine-1-phosphate acetyltransferase (AID 1376).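 Also: 0% = complete reaction with vehicle and 100% = reaction without substrate.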 The note with it: M. tuberculosis GlmU acetyltransferase enzyme assay; active compounds read high;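 tested at 30 µM in the primary screen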.
Chain of Bifunctional protein GlmU (Mycobacterium tuberculosis (strain ATCC 25618 / H37Rv)) (P9WMN3 whole entry, looked up): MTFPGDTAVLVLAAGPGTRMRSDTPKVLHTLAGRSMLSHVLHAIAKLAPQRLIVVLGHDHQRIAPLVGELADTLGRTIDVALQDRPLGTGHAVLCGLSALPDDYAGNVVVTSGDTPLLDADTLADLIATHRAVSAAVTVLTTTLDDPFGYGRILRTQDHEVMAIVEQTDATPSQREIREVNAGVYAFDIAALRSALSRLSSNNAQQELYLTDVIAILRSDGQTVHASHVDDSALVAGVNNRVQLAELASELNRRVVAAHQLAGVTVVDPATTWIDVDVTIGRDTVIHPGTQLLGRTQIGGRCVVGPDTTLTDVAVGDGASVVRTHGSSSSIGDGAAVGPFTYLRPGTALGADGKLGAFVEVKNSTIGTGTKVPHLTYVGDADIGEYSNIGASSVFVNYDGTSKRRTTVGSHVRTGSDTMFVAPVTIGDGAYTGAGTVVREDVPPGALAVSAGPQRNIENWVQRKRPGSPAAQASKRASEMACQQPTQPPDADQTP
Broadly, the inhibition is the drop in the measured response relative to a control, in per cent. On to `Cc1cccc(N=C2NC(=O)/C(=C/C=C/c3ccco3)S2)c1`, for which the inhibition was 13.5% (active).

`CCC(C)(NC(=O)CNC(C)=O)C(=O)NC1CCCCC1` (configuration not stated): the inhibition was 17.3% (active).

For the molecule `Cc1cc(N=NC(=O)c2ccccc2)ccc1O`, the inhibition was 1.4% (inactive).

As to `COC(=O)c1ccc(/C=N/N2CCN(Cc3ccc(C)cc3C)CC2)cc1`, the inhibition was 0.99% (inactive).

In the case of `COc1cc(OC)c(OC)cc1CN1CCC(O)CC1`, the inhibition is 0.1% (inactive).

As for `Cc1cccc(Cn2cccc2/C=C2/C(=N)N3C=CSC3=NC2=O)c1`, the inhibition is -1.25% (inactive).

On to `Cc1ccc2c(c1C)NC(C(=O)O)C1CC=CC21` (configuration not stated), for which the inhibition is 13.2% (active).

`CC(=O)N(C)N1c2ccccc2CCc2ccccc21`: the inhibition was -8.48% (inactive).

Consider `O=C(O)c1ccccc1-c1ccccc1C(=O)Nc1cccc(Br)c1`, for which the inhibition is 0.35% (inactive).

Consider `Cc1cccc(NC(=O)CCc2ccc(S(=O)(=O)NC3CCCCC3)cc2)c1`, for which the inhibition is 4.56% (inactive).

On to `Cc1ccc(S(=O)(=O)N2CC(O)CC2C(=O)OCc2nc3sc(C)c(C)c3c(=O)[nH]2)cc1` (configuration not stated), for which the inhibition is 1.13% (inactive).

In the case of `COc1ccc(NC(=O)CCS(=O)(=O)c2ccc3c(c2)CCCN3C(C)=O)cc1Cl`, the inhibition is -0.45% (inactive).

As to `CCSC1=N/C(=C\c2ccc(-c3ccccc3[N+](=O)[O-])o2)C(=O)S1`, the inhibition was 6.21% (inactive).

In the case of `CCCCOC(=O)Nc1ccc(S(=O)(=O)Nc2nccs2)cc1`, the inhibition was -2.11% (inactive).

With `COc1ccc2c(c1)c(C(=O)CN1CCC3(CC1)OCCO3)c(C)n2C`, the inhibition is 13% (active).

For the molecule `CCCOP(=O)(c1ccccc1)c1ccccc1`, the inhibition is 0.12% (inactive).

Turning to `CC1CC(=S)Nc2ccccc2N1C(=O)Nc1ccccc1` (configuration not stated), the inhibition is 1.98% (inactive).

As for `CC1=CC(C)C(C(=O)O)C(C(=O)O)C1` (configuration not stated), the inhibition is 4.72% (inactive).

`CN1CCN(C(c2cccnc2)c2ccc3cccnc3c2O)CC1` (configuration not stated): the inhibition is -1.35% (inactive).

For `Brc1ccc(CSc2ccc3nnc(-c4ccccn4)n3n2)cc1`, the inhibition was -0.66% (inactive).

Regarding `O=c1[nH]c2ccccc2nc1NCCN1CCOCC1`, the inhibition is -0.64% (inactive).

Turning to `CC(=O)NNC(=O)c1cc2sccc2s1`, the inhibition was 0.49% (inactive).

Consider `Cc1cc(C)c(Nc2cc(S(=O)(=O)O)c(N)c3c2C(=O)c2ccccc2C3=O)c(C)c1`, for which the inhibition was 17.5% (active).

On to `C/C=C1/CN2[C@@H]3C4CO[C@@H]3c3c([nH]c5cc(OC)ccc35)[C@@H]2CC14` (some centres not stated), for which the inhibition is 4.24% (inactive).

In the case of `OCCC1CN(CC(c2ccccc2)c2ccccc2)CCN1C1CCCC1` (configuration not stated), the inhibition was -0.28% (inactive).

Regarding `OC(CNCc1ccc2c(c1)OCO2)COc1ccc(F)cc1` (configuration not stated), the inhibition was -6.96% (inactive).

On to `CCN=C1S/C(=C\c2cc(OCC)c(O)cc2Br)C(=O)N1CC`, for which the inhibition was -1.66% (inactive).

Consider `CN(C)c1cc(Nc2ccc(O)cc2)c([N+](=O)[O-])c2nonc12`, for which the inhibition is 0.57% (inactive).

With `O=C(CSc1nnc(-c2cccs2)n1-c1ccccc1)NCc1ccc2c(c1)OCO2`, the inhibition was 4.61% (inactive).

For `COc1ccc(OC)c(-c2oc3ccccc3c(=O)c2O)c1`, the inhibition is 0.78% (inactive).

With `CS(=O)(=O)N(CC(=O)Nc1ccc(F)cc1F)c1cccc([N+](=O)[O-])c1`, the inhibition is 14.6% (active).

In the case of `Cn1cnc([N+](=O)[O-])c1Oc1ccc2ccccc2c1`, the inhibition was -3.73% (inactive).
